The list is not random: actives were taken first. Their share in the collection is about 3.5%.
TEAD-YAP block – TEAD-YAP interaction inhibition; inhibition, % at 9.12 µM; 1.4% of 640,000 active; AID 1259422; HEK-TIYL cells, TEAD-Gal4/YAP UAS-luciferase luminescence; in the data active means inhibition above about 32%;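 further: 0% = median of test compound wells and 100% = reference inhibitor wells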
MITF inh – blocks human microphthalmia-associated transcription factor; inhibition, % at 2.6 µM; AID 1259374; O75030; 0.91% of 650,000 active; AlphaScreen MITF homodimerization, bead proximity signal; in the data active means inhibition above about 50%;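 further: 0% = vehicle wells with protein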
GPR151 activ – human GPR151 activation | Q8TDV0 | PathHunter beta-arrestin GPR151 cells, luminescence | activation, % at 11.2 µM | 1% of 650,000 active; in the data active means activation above about 4.9%;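 further: 0% = median of compound wells and 100% = cells with positive control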
FBW7 act – activators of human E3 ligase FBW7 | AlphaScreen FBW7–phospho-cyclin E peptide binding, activator screen | Q969H0 | normalized activity (activation), % at 26.1 µM | 0.13% of 650,000 active | AID 1259310; in the data active means normalized activity above about 1.9%;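 further: purified mutant Fbw7 with reduced substrate affinity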
Active calls of the source: *.

SMILES	TEAD-YAP block	MITF inh	GPR151 activ	FBW7 act
O=C(CNc1ccccc1)N/N=C/c1cc([N+](=O)[O-])ccc1O	23	54*	5	0
Oc1ccc(Nc2nccn3c(-c4cccc(F)c4)cnc23)cc1	65*	-2	-1	0
O=c1[nH]cnc2c1ncn2[C@@H]1O[C@H](CO)[C@@H](O)[C@H]1O	-4	-4	-1	0
S=c1[nH]c(-c2ccc(Br)cc2)cn1-c1ccccc1	-26	25	0	0
CCOC(=O)c1ccccc1NC(=O)C(C)N(c1ccc(Cl)cc1)S(C)(=O)=O (configuration not stated)	4	14	-2	0
O=C(COc1ccc(Cl)cc1Cl)Nc1ccccc1	36*	6	1	0
Cc1ccc(OCC(=O)NNC(=O)C2CCCCC2C(=O)O)cc1 (configuration not stated)	7	10	0	0
N#Cc1cc(-c2ccnc(Nc3ccc(N4CCC(O)CC4)cc3)n2)cc(N2CCOCC2)c1	47*	13	0	0
C=C(C)c1cccc(C(C)(C)NC(=O)Nc2ccc(C(=O)OCCOC)cc2)c1	-3	4	0	0
CC(C)C(C(=O)O)c1ccc([N+](=O)[O-])cc1 (configuration not stated)	10	-25	-1	0
Fc1ccc(-c2cc3nc4c(c(N5CCOCC5)n3n2)CCC4)cc1	5	6	1	0
CCCNc1cc(Nc2ccccn2)nc(N)n1	34*	-9	-1	0
COc1ccccc1NC(=O)Cn1cnc2sc(C(=O)Nc3cc(F)ccc3C)c(C)c2c1=O	-5	17	-1	1
COc1ccc(-c2nc3ccccc3[nH]2)cc1	50*	-3	-11	0
CCOc1ccc(C(=O)NC(=S)Nc2cccnc2)cc1[N+](=O)[O-]	27	-7	0	0
CCN(CC)CC(=O)NC(C)c1ccccc1 (configuration not stated)	3	-12	1	0
COc1ccc(CNC(=O)CSc2nc3cc4c(cc3cc2C#N)OCCO4)cc1	61*	4	3	0
CCN(CC)C(=O)CN(c1cc(C)cc(C)c1)S(=O)(=O)c1ccccc1	4	4	0	0
COc1cc2cc(C#N)c(SCC(=O)N3CCOCC3)nc2cc1OC	-3	-7	2	0
Cc1ccc(Nc2nc(Cl)nc(Nc3ccc(C)cc3)n2)cc1	-22	4	0	0
CCOC(=O)c1[nH]c(C)c(C(=O)Nc2cc(C)ccc2C)c1C	40*	2	0	0
COc1ccc(OC)c(C2C=C(c3ccc(C)cc3)Nc3ncnn32)c1 (configuration not stated)	66*	-1	-1	0
O=C(C1CCN(Cc2nc3ccccc3[nH]2)CC1)N1CCN(C2CCCCC2)CC1	-5	9	0	0
COc1ccc(NC(=O)Cn2cnc3sc(C)cc3c2=O)cc1OC	-6	4	1	0
COc1cccc(C(=O)NNC(=O)c2ccc([N+](=O)[O-])cc2)c1	-5	1	-1	0
SMILES	TEAD-YAP block	MITF inh	GPR151 activ	FBW7 act
COc1cccc2c1OC1(CCC(C)CC1)N1N=C(c3ccc(C)o3)CC21 (configuration not stated)	33*	10	-3	0
CN(Cc1cc(Br)c(O)c2ncccc12)C1CCCCC1	87*	79*	2	-1
C=CCNC(=O)c1ccc(N2C(=O)C3C4c5ccccc5C(c5ccccc54)C3C2=O)cc1 (configuration not stated)	-5	7	0	0
CCN(CC)c1ccc2cc(C(=O)Nc3cccc(C)c3)c(=N)oc2c1	-2	18	0	2.4*
Cc1nc2nc(NCc3ccccc3F)nn2c(C)c1Cl	-7	-10	1	0
O=S(=O)(NCc1ccco1)c1ccc(Oc2ccc(S(=O)(=O)NCc3ccco3)cc2)cc1	48*	3	1	0
CCOC(=O)c1c(NC(=O)CN2CCOCC2)sc(C)c1C	5	1	1	0
CC(=O)Nc1ccc(NC(=O)CCCC(=O)O)cc1Cl	5	10	-1	0
COc1ccc(OC)c(CN2CCC(C(=O)NCc3ccc(C)cc3)CC2)c1	3	23	-1	0
Cc1nn(C)c(C)c1-c1nc(NCCO)c2ncn(-c3ccsc3)c2n1	43*	8	0	0
O=C(Nc1c(F)cccc1F)c1ccccc1Cl	-22	13	-1	0
Cc1cc(OCC(O)CNC(C)C)ccc1C(C)C (configuration not stated)	51*	-16	0	0
COc1ccc2cc(S(=O)(=O)n3cnc4cc(C)c(C)cc43)ccc2c1	67*	11	1	0
O=[N+]([O-])c1ccccc1-c1cnn(-c2ccccc2)c1	-52	9	-1	0
NC(=O)c1ccc(-c2nc(N)c3ncn(-c4ccsc4)c3n2)cc1	58*	19	3	0
COc1ccc(C(=O)NCCc2ccc(S(N)(=O)=O)cc2)c(OC)c1	16	4	0	0
O=C(NNS(=O)(=O)c1ccc2ccccc2c1)c1ccccc1Cl	1	6	1	0
C=CCNC(=O)CN(Cc1ccccc1)S(=O)(=O)c1cc(Cl)ccc1Cl	4	2	-1	0
NC(=O)c1ccc(N2CCN(S(=O)(=O)c3ccccc3)CC2)c([N+](=O)[O-])c1	34*	3	5	0
N#Cc1c(NC(=O)CCc2ccccc2)sc2c1CCCCCC2	0	-12	0	0
COc1cc(OC)cc(-c2cc3nc(C)c(CCC(=O)NCc4ccccc4)c(C)n3n2)c1	39*	-7	-1	0
COc1cc(C(=O)Nc2ccc(-c3nc4ccccc4[nH]3)cc2)cc(OC)c1OC	32*	8	0	0
c1ccc(CCn2c3ccccc3c3nnc(SCc4ccccc4)nc32)cc1	-3	8	-2	0
CC(=O)Nc1ccc(-n2c(C)ccc2C)c(C(=O)O)c1	2	57*	1	-1
O=C(Cn1cnc([N+](=O)[O-])c1[N+](=O)[O-])Nc1cc(Oc2ccccc2)cc([N+](=O)[O-])c1	42*	16	0	0
SMILES	TEAD-YAP block	MITF inh	GPR151 activ	FBW7 act
CCOC(=O)N1CCC(NC(=O)c2ccc(CNC(=O)c3cccc(Br)c3)cc2)CC1	-5	9	2	0
Cc1ccc(-c2nc(-c3ccccn3)no2)c(Cl)c1	98*	7	-11	0
CCOC(=O)C1=C(Cc2ccc(OC)cc2)C(=O)c2ccccc2C1=O	46*	12	-1	0
OCCNc1ccnc(Nc2ccccc2)n1	-21	-4	-2	0
CC[N+]1=C(C)C(C)(C)c2cc(C)ccc21	50*	16	0	0
CCN(Cc1ccccc1)C(=O)c1sc2nc3n(c(=O)c2c1C)CCCC3	37*	10	1	1
COc1ccc(C(CNC2=CC(=O)CC(C)(C)C2)N2CCCC2)cc1 (configuration not stated)	12	6	-1	0
C(=C\c1nc2ccccc2[nH]1)/c1ccccc1	80*	-7	-10	0
N#Cc1c(-c2ccccc2)cc(-c2ccccc2)nc1SCC(O)CN1CCOCC1 (configuration not stated)	16	19	-1	0
c1cncc(Nc2nc(Nc3ccc(N4CCOCC4)cc3)c3[nH]cnc3n2)c1	37*	3	1	0
O=C1C=CC2=C3c4cc(O)c(O)cc4C[C@@]3(O)COC2=C1	5	88*	-1	0
Cc1c(C(=O)Nc2cccc(C(=O)O)c2)cccc1[N+](=O)[O-]	-1	16	1	3.5*

Bioassay records as filed in PubChem.
